Rows were chosen to be rich in hits. Some 8.1% of all compounds tested hit in one or more screens of this group.
ELG1 repair inh – inhibitors of ELG1-dependent DNA repair in HEK293T cells | HEK293T ELG1-luciferase reporter, luminescence, 16 h; DNA damage induced by 5-fluorouridine | Potency, µM (series often up to 46.1 µM), for inactives: at the top dose activity change, negative = inhibition, usual class: inhibitors | actives 2.3% (n = 330,000) | AID 504467; also: % is scaled to controls: 0 for no effect and ±100 for the full control effect; nearly all actives have a fitted effect of over 55% in size
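In this reporter screen, reduction of luminescence relative to DMSO vehicle indicated activity. Compounds and 5-fluorouridine were added together to 2,000 cells per well, incubated for 16 hr at 37 °C, then developed with ONE-Glo.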
SW480 rerep – DNA re-replication induction in SW480 cells. SW480 DNA re-replication, Hoechst DNA content imaging, 48 h. actives 1.8% (n = 340,000). AID 624297. Potency, µM (top dose mostly 46.1 µM), inactives show at the highest dose re-replication activation, hits mostly activators; also: % of control where 0% means no effect; nearly all actives have a fitted effect of over 55% in size
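Image-based DNA-content assay: after two days of treatment, nuclei were labelled with the DNA dye Hoechst and imaged, and hits were compounds raising the count of nuclei showing high fluorescence intensity.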
KB-V1 cytotox – kills drug-selected multidrug resistant KB-V1 cells. KB-V1 MDR cells viability, CellTiter-Glo, 72 h. Potency, µM (top dose mostly 46.1 µM), actives largely listed as cytotoxic. actives 3.4% (n = 400,000); also: % is scaled to controls: 0 for no effect and ±100 for the full control effect; nearly all actives have a fitted effect of over 60% in size
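In this primary screen, KB-V1 cells overexpressing P-gp are incubated with library compounds (lowest to highest concentration) for 72 h at 37 degrees C before a luminescent ATP viability read.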
KB-3-1 tox – KB-3-1 parental cell cytotoxicity | KB-3-1 viability, CellTiter-Glo ATP luminescence, 72 h | Potency, µM (titrated, usually from 46.1 µM), most hits filed as cytotoxic | actives 1.4% (n = 400,000) | AID 1347075; also: % is scaled to controls: 0 for no effect and ±100 for the full control effect; nearly all actives have a fitted effect of over 60% in size
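Screening of KB-3-1 cells (DMEM, 10% FBS, phenol-red free) ran from lowest to highest compound concentration; after 72 h at 37 °C viability was read luminescently and curves fitted.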
MCF10A rerep – DNA re-replication induction in MCF 10a cells; MCF 10A DNA re-replication, Hoechst nuclear intensity, 48 h; Potency, µM (series often up to 46.1 µM), for the others: at the top dose activity, positive = re-replication, usual class: activators; actives 2.9% (n = 350,000); also: % of control where 0% means no effect; nearly all actives have a fitted effect of over 50% in size
Numbers without * were called inactive; i = inactive; ? = inconclusive; · = no result shown; ! = not active in a repeat; [ ] = remark or other dose. Calls follow the shape of the dose curve; as a rule, active = well fitted curve in the direction sought with a large enough effect; inconclusive = small, poorly fitted or top-dose-only effect, or another doubt; inactive = no such curve, though single readings can be large; an effect the other way counts as inactive or inconclusive. Potency is read from the fitted curve at half-maximal effect.

SMILES	ELG1 repair inh	SW480 rerep	KB-V1 cytotox	KB-3-1 tox	MCF10A rerep
CCOC(=O)C(CC)Sc1nc2c(c(=O)[nH]c(=O)n2C)n1CCc1ccccc1 (configuration not stated)	8.2µM*	-22.1%	i	i	25.3%
Cn1ccc(C(=O)N/N=C/c2c[nH]c3ccccc23)n1	?	-6.3%	i	18.4µM*	2.6%
CN(Cc1ccco1)c1ncnc2ccc(-c3ccc4c(c3)OCO4)cc12	?	-0.3%	i	i	24.9%
COc1ccccc1NS(=O)(=O)c1cc([N+](=O)[O-])ccc1N/N=C/c1c[nH]c2ccccc12	?	?	?	?	8.2µM*
O=C1N(CCCCN2C(=O)C3(OCCO3)c3ccccc32)c2ccccc2C12OCCO2	?	-0.9%	i	i	5.1%
O=C(Nc1ccc(S(=O)(=O)N2CCOCC2)cc1)c1cccs1	-29.4%	11.3%	i	i	10.9%
COc1ccc2c(c1)[nH]c1c(N3CCSCC3)ncnc12	9.2µM*	-6.0%	?	i	?
CCc1nc2sc3c(c2c(=O)n1N)CC(C)(C)OC3	-5.0%	-8.7%	i	i	2.0%
CCOc1ccc(NC(=O)C(=O)NCCc2csc(-c3ccc(F)cc3)n2)cc1	·	·	i	i	·
C=CCn1c(Sc2ccccc2)nc2c1c(=O)[nH]c(=O)n2C	2.8%	-0.8%	2.31µM*	7.31µM*	2.3%
COc1ccc(C(=O)NC(C)CCn2cccn2)cc1OC1CCN(C(C)C)CC1 (configuration not stated)	4.3%	0.1%	i	i	0.1%
O=C(Nc1ccc(OCC(F)(F)C(F)F)c(C(F)(F)F)c1)c1ccccc1O	?	?	?	?	11.6µM*
CC(C#N)N1CCN(S(=O)(=O)c2ccc3c(c2)CCC3)CC1 (configuration not stated)	3.4%	-1.4%	i	i	19.0%
CCN(CC)CCn1c(NCc2nc3ccccc3n2Cc2ccccc2)nc2ccccc21	-17.3%	?	i	i	23.1µM*
COc1c(C)cc(C(O)c2ncc(-c3ccccc3C(F)(F)F)[nH]2)cc1C (configuration not stated)	·	·	18.4µM*	i	·
Cc1nnc(C)c2c(C)n(-c3ccc(Cl)c(N)c3)c(C)c12	?	7.6%	i	i	?
O=C(CS(=O)(=O)c1ccccc1)Nc1ccc(Cl)cn1	27.4%	4.0%	i	i	-0.9%
CC(C)COP(=O)(OCC(C)C)C(Nc1ccccc1)c1ccc2c(c1)OCO2 (configuration not stated)	?	?	6.51µM*	?	?
Cc1cc2[nH]c(=O)c(=O)[nH]c2cc1S(=O)(=O)Nc1cccc(F)c1	17.3%	-7.3%	i	i	-1.8%
COc1ccc(C2CN=NC23CCCc2ccccc2C3=O)cc1 (configuration not stated)	?	18.4µM*	?	?	18.4µM*
CCCCCCSc1cc(-c2nc3ccc(Cl)cn3c2NCCCC)ccc1OC	-0.7%	-17.4%[9.22 µM]	?	i	1.9%
Cc1cc(C)c(C(=O)CN2C(=O)C(=O)N(C3CCCC3)C2=O)cc1C	?	-5.0%	i	i	-7.8%
Cn1cc(CCC(=O)NCc2ccc(Cl)cc2)c2ccccc21	?	-1.1%	i	i	0.0%
O=C(NCCOCCn1c(=O)oc2ccccc21)Nc1ccc(Cl)cc1	·	·	i	i	·
NNC(=O)/C(=N/Nc1ccccc1)S(=O)(=O)c1ccc(Cl)cc1	-22.5%	?	i	18.4µM*	?
SMILES	ELG1 repair inh	SW480 rerep	KB-V1 cytotox	KB-3-1 tox	MCF10A rerep
CSc1nnc(-c2sc3cc(Cl)ccc3c2Cl)n1C	20.7%	16.5%	18.4µM*	?	?
Cc1cc(/C=N/NC(=O)c2cccs2)c(C)n1-c1ccccc1	?	-2.4%	?	16.4µM*	?
Cc1c2cnn(-c3ccccc3)c(=O)c2c(C)n1CC(=O)NCc1ccccc1	·	·	i	i	·
CCn1c(SCC(=O)Nc2ccccc2)nc2nc3c(cc2c1=O)COC(C)(C)C3	10.3µM*	2.5%	i	i	-1.5%
Cc1ccc(Cn2c(SCc3ccc(C(=O)NC4CCCC4)cc3)nc3ccncc32)cc1	·	·	i	23.1µM*	·
O=C(Cn1c2ccccc2c(=O)c2ccccc21)Nc1ccccc1F	16.6%	·	?	i	?
CN(C)c1ccc(C(=O)Nc2cccc(S(=O)(=O)N3CCCC3)c2)cc1	?	-13.2%	i	i	?
CCCCCCCCCCCCCCCC[n+]1ccc(CC(O)c2c(C)[nH]c3ccccc23)c2ccccc21 (configuration not stated)	·	·	16.4µM*	16.4µM*	·
Cc1ccccc1CNC(=O)Cn1ncn2nc(-c3cccs3)cc2c1=O	·	·	i	i	·
Cc1ccccc1C(=O)NCCCCc1ccccc1	3.5%	-3.0%	i	i	1.7%
CCOc1ccc(S(=O)(=O)N/N=C2/CC(c3ccccc3)Oc3ccccc32)cc1 (configuration not stated)	0.0%	8.8%	18.4µM*	?	8.3%
Cn1c(SCc2ccc(Cl)cc2)nc(C(F)(F)F)cc1=O	-1.3%	-3.4%	16.4µM*	?	20.1%
CN(CC(=O)Nc1cccc(Cl)c1)S(=O)(=O)/C=C/c1ccccc1	·	·	i	i	·
COc1ccccc1-c1cc(C(=O)N/N=C/c2sccc2C)c2ccccc2n1	11.6µM*	2.9%	i	?	?
COc1ccc(S(=O)(=O)N2CCN(c3nc(-c4ccccc4)nc4ccccc34)CC2)cc1	·	·	i	i	·
Cc1cc(C(C)(C)C)cc(S(=O)(=O)Nc2ccc(O)c(C(=O)O)c2)c1C	10.8%	-10.7%	i	i	2.5%
CCN1CCN(c2ccc(Cl)cc2NC(=O)c2ccc(-n3nc(C)cc3C)cc2)CC1	14.6µM*	155.4%	i	?	?
O=C(CNC(=O)c1cccs1)c1ccc(Cl)cc1	?	0.7%	i	i	-10.4%
COc1ccc(OC)c(CN2CCN(C(=O)c3cc(S(=O)(=O)N4CCOCC4)ccc3C)CC2)c1	·	-10.6%	?	i	-0.4%
Nc1ccc2nc(CCCCCCCCc3nc4ccc(N)cc4[nH]3)[nH]c2c1	12.6%	-0.3%	i	i	2.31µM*
COC(=O)c1ccccc1NC(=O)COC(=O)c1ccc(C)c(NC(=O)c2ccco2)c1	?	?	3.66µM*	i	25.5%
CCSc1nnc(NC(=O)c2cccc(S(=O)(=O)N(C)c3ccc(C)cc3)c2)s1	3.1%	18.4µM*	14.6µM*	i	?
